Most compounds without a hit are left out; they make up all but 2.9% or so of the library.
B2AR arrestin: beta2AR (human) beta-arrestin recruitment activity | P07550 | beta-arrestin recruitment to beta2AR, cell-based reporter | Potency, µM (doses to about 46.1 µM), usual class: activators | 330,000 tested, 0.02% active; active means well fitted activation curve with a large enough effect; inconclusive means small, poorly fitted or top-dose-only effect; further: nearly all actives have a fitted effect of over 65% in size
Target sequence (P07550 whole entry, looked up): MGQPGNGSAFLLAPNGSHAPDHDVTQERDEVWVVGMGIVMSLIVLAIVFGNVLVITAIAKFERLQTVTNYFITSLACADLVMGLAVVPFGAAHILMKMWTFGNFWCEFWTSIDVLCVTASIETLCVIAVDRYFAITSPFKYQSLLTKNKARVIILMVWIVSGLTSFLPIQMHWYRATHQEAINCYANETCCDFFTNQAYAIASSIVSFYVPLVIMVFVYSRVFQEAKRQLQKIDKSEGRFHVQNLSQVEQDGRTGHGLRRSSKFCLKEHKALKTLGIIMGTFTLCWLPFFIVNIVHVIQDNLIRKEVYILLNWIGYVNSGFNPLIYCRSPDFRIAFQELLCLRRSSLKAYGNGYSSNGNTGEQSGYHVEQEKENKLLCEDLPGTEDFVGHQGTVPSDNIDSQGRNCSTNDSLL
D3 antag: blocks the human D3 dopamine receptor; D3R cells, DiscoveRx beta-arrestin luminescence, antagonist mode; hits give low values; max response, negative = inhibition, %; AID 652054; 360,000 tested, 2.5% active; in the data active means max response below about -50%; inconclusive means no clear call, values can overlap the other calls
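Cells expressing the human receptor were seeded at 1500 cells/well, incubated overnight at 37 degrees C in 5% CO2, then exposed to library compounds with dopamine controls for 90 minutes at 37 degrees C before luminescent detection.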
TSHR antagonist: antagonists of human thyroid stimulating hormone receptor; 330,000 tested, 0.2% active; P16473; TSHR-expressing cells, TSH-stimulated cAMP HTRF, 2 h; hits give low values; activity change, negative = inhibition, % at 11.5 µM; AID 504810;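 active means activity change below a set negative limit, meaning inhibition stronger than a set level, cut at about -70% in these data; inconclusive means activity change between two set negative limits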
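TSHR-expressing cells were treated with compounds, then stimulated with TSH at EC80 (4nM final) for 2 hours at 37 deg C. Cellular cAMP was measured by HTRF competition between lysate cAMP and cAMP-d2 for a cryptate-labelled anti-cAMP antibody.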
DRD3 agonist: agonists of human D3 dopamine receptor; D3R DiscoveRx beta-arrestin cells, luminescence, 90 min; 410,000 tested, 0.58% active; max activation, %; in the data active means max activation above about 30%
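Agonist mode: compounds and dopamine controls were applied to plated cells for 90 min at 37 degrees C after an overnight attachment at 1500 cells/well. Luminescent read-out followed 30 - 60 minutes at room temperature with DiscoveRx detection reagent.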
Hits are given with their value.

`CC[C@H](CC[C@@H](C)[C@H]1CC[C@H]2[C@@H]3CC=C4C[C@@H](O)CC[C@]4(C)[C@H]3CC[C@]12C)C(C)C` gave DRD3 agonist inactive.
Screening Cc1ccccc1N1CCN(C2CCCN(C(=O)c3cnsn3)C2)CC1 (centres undefined) returned B2AR arrestin inactive, D3 antag inactive, TSHR antagonist -105.4 and DRD3 agonist inactive.
Screening CCOC(=O)c1c(/N=C/c2cc(OC)cc([N+](=O)[O-])c2O)sc(C)c1C returned B2AR arrestin inactive, D3 antag -71, TSHR antagonist inactive and DRD3 agonist inactive.
COc1ccc(OC)c(/C=C/c2nc3ccccc3c(=O)n2-c2ccc(F)c(Cl)c2)c1 was read as DRD3 agonist inactive.
For O=C1CCCN1CCCNCC(O)c1ccccc1 (centres undefined) the results were B2AR arrestin inactive, D3 antag inactive, TSHR antagonist inactive and DRD3 agonist inactive.
Screening COc1ccc(S(=O)(=O)NCC2CCCN(Cc3ccccc3Cl)C2)cc1 (centres undefined) returned B2AR arrestin inactive, D3 antag -51.8, TSHR antagonist inactive and DRD3 agonist inactive.
For COc1ccc(CCNC(=O)c2cc3cc(Cl)ccc3nc2N)cc1OC the results were D3 antag inactive and DRD3 agonist 50.6.
O=C(NC1CCN(Cc2ccccc2)CC1)c1ccc(CS(=O)c2ccccc2Cl)o1 (centres undefined) was read as D3 antag -117 and DRD3 agonist inactive.
For CCN(CCn1cccn1)Cc1ccccc1OCC(O)CN1CCc2ccccc2C1 (centres undefined) the results were B2AR arrestin inactive, D3 antag -57.7, TSHR antagonist inactive and DRD3 agonist inactive.
`O=C(CN1C2CCCC1CC(NC(=O)C1CCCCC1)C2)NCc1ccc(F)cc1` (centres undefined) gave B2AR arrestin inactive, D3 antag inactive, TSHR antagonist inactive and DRD3 agonist inactive.
Screening Cc1[nH]nc(SCC(=O)N2CCCC2)c1[N+](=O)[O-] returned B2AR arrestin inactive, D3 antag inactive, TSHR antagonist inactive and DRD3 agonist inactive.
`O=C(NCc1ccccc1)c1cccn1-c1nnc(N2CCCCC2)s1` gave DRD3 agonist inactive.
For O=C(Cn1nc(-c2ccccc2)nc(Cc2ccccc2)c1=O)Nc1ccccc1 the results were DRD3 agonist inactive.
`C[C@H]1C[C@H]2[C@@H]3CCC4=CC(=O)C=C[C@]4(C)[C@@]3(F)[C@@H](O)C[C@]2(C)[C@@]1(O)C(=O)CCl` gave DRD3 agonist inactive.
Screening CN(C)c1nc(NCc2ccccc2)nc(SCC(=O)Nc2ccc(Cl)c(Cl)c2)n1 returned B2AR arrestin inactive, D3 antag inactive, TSHR antagonist inactive and DRD3 agonist 46.5.
OCCN1CCN(CC(O)COc2ccc(-c3ccccc3)cc2)CC1 (centres undefined) was read as B2AR arrestin inactive, D3 antag -62.1, TSHR antagonist inactive and DRD3 agonist inactive.
`CN(C)S(=O)(=O)c1ccc2c(c1)C(=O)c1cc(S(=O)(=O)N(C)C)ccc1CC2` gave B2AR arrestin inactive and TSHR antagonist inactive.
For CCc1c(C)[nH]c2c1C(=O)C(CN1CCOCC1)CC2 (centres undefined) the results were D3 antag -102, TSHR antagonist inactive and DRD3 agonist inactive.
`CN(CCOc1ccccc1)Cc1ccccc1` gave D3 antag -117.2 and DRD3 agonist inactive.
`CN(c1cccc(NC(=O)c2ccc(Cl)c(S(=O)(=O)Nc3ccccc3)c2)c1)S(C)(=O)=O` gave B2AR arrestin inactive, D3 antag inactive, TSHR antagonist inactive and DRD3 agonist 52.
COc1ccc(CNS(=O)(=O)c2ccc(-c3cc(C(F)(F)F)on3)s2)cc1OC was read as DRD3 agonist inactive.
`Brc1ccc(-c2ccc(CNCc3ccccn3)o2)cc1` gave B2AR arrestin inactive, D3 antag -74, TSHR antagonist inactive and DRD3 agonist inactive.
`CC(C)c1ccc(S(=O)(=O)N2CCC(n3c(C(F)(F)F)nc4cccnc43)CC2)cc1` gave DRD3 agonist inactive.
For Cc1cccc(C)c1Nc1nnc(SC/C(O)=C(\C#N)c2nc3ccccc3[nH]2)s1 the results were B2AR arrestin inactive, D3 antag inactive, TSHR antagonist inactive and DRD3 agonist inactive.
For COc1ccc([N+](=O)[O-])cc1N(CC(O)CN(C)C)S(=O)(=O)c1ccccc1 (centres undefined) the results were B2AR arrestin inactive, D3 antag inactive, TSHR antagonist inactive and DRD3 agonist inactive.
Screening O=C(CCc1nc(-c2ccccc2F)no1)Nc1ccc(Oc2ccccc2)cc1 returned B2AR arrestin inactive, D3 antag inactive, TSHR antagonist -73 and DRD3 agonist inactive.
COc1ccc(Cl)cc1C(=O)NCCN(C)C was read as B2AR arrestin inactive, D3 antag -71.8, TSHR antagonist inactive and DRD3 agonist inactive.
COc1cccc(CNC(=O)CN2N=C(c3ccc(C)cc3)CCC2=O)c1 was read as DRD3 agonist 33.
Cc1cccc([C@@H]2[C@@H]3C(=O)N(Cc4ccccc4)C(=O)[C@@H]3[C@]3(Cc4ccccc4)C(=O)N(c4cccc(Cl)c4)C(=O)N23)c1 was read as B2AR arrestin inactive, D3 antag inactive, TSHR antagonist inactive and DRD3 agonist inactive.
`COC(=O)[C@@H](NC(=O)Nc1cccc(Br)c1)C(C)C` gave B2AR arrestin inactive, D3 antag inactive, TSHR antagonist inactive and DRD3 agonist inactive.
Screening NCCCNCCCCNC(=O)C(O)NC(=O)CCCCCCN=C(N)N (centres undefined) returned DRD3 agonist inactive.
`O=[N+]([O-])c1ccc(OCCCCN2CCCCC2)cc1` gave B2AR arrestin inactive, D3 antag -58, TSHR antagonist inactive and DRD3 agonist inactive.
`C=CCn1c(SCC(=O)NC2CCCCC2)nnc1-c1sc(N)nc1C` gave B2AR arrestin inactive, D3 antag -51.0, TSHR antagonist inactive and DRD3 agonist inactive.
Screening CCOC(=O)C1CCCN(CC(=O)c2ccc(F)cc2)C1 (centres undefined) returned B2AR arrestin inactive, D3 antag -66.2, TSHR antagonist inactive and DRD3 agonist inactive.
CC1CCCN(S(=O)(=O)c2cc(C(=O)NCc3ccccc3Cl)n(C)c2)C1 (centres undefined) was read as DRD3 agonist inactive.
COC(=O)C1=C(C(=O)OC)[C@@H]2N(C)c3ccccc3[C@@]23C[C@@H](CO)N(C(=O)C2CCC2)C3=N1 was read as D3 antag -53 and DRD3 agonist inactive.
Screening C/C(=N\NS(=O)(=O)c1ccc(Cl)c([N+](=O)[O-])c1)c1ccc(C)o1 returned B2AR arrestin inactive, D3 antag -70, TSHR antagonist inactive and DRD3 agonist inactive.
For Cc1c(NC(=O)Nc2ccc(Cl)c(Cl)c2)sc(=S)n1C the results were D3 antag -72.6 and DRD3 agonist inactive.
For CCN(Cc1ccccc1)C(=O)CCCOc1ccccc1 the results were B2AR arrestin inactive, D3 antag inactive, TSHR antagonist inactive and DRD3 agonist inactive.
For CC(Cc1cccc(C(F)(F)F)c1)NCCOC(=O)c1ccccc1 (centres undefined) the results were B2AR arrestin inactive, D3 antag -98.8, TSHR antagonist inactive and DRD3 agonist inactive.
